Experiment [1] addresses Nuclear receptor coactivator 3 (Homo sapiens) (UniProt Q9Y6Q9). Description: SRC3 coactivator transcriptional activity inhibitors, confirmation, cell-based, luminescence, quadruplicate (AID 588792;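 active = mean inhibition over 43.08%, the solvent-only control mean plus 3 SD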;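 note: 0% = DMSO treated cells and 100% = gossypol at 36 µM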). Particulars: HEK293 GAL4-SRC3 luciferase reporter, at 3.6 µM, hits give high values. On the technique in general: In a reporter assay the amount or activity of a reporter protein is the signal.

For experiment [2], the system named is transactivating tegument protein VP16 (Human herpesvirus 1), Gal4-VP16 luciferase reporter. Kind of experiment: VP16 transactivation inhibitors, counter-screen for SRC3 inhibitor project, cell-based, luminescence, high throughput (AID 588794; in the data active = inhibition above about 30%). Conditions: mammalian cells, VP16-driven luciferase reporter luminescence; at 3.6 µM; hits give high values. (The purpose of a counterscreen is to sort out artefacts and off-target activity.)

In experiment [3] the target is Nuclear receptor coactivator 1 (Homo sapiens) (UniProt Q15788). Description: SRC1 coactivator transcriptional activity inhibitors, confirmation, cell-based, luminescence, quadruplicate (AID 588820).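 Note: 0% = DMSO wells and 100% = gossypol 36 µM treated wells.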 Particulars: HEK293 GAL4-SRC1 luciferase reporter, at 3.6 µM, hits give high values.
Chain of Nuclear receptor coactivator 1 (Homo sapiens) (Q15788 whole entry, looked up, the tested form may be a part): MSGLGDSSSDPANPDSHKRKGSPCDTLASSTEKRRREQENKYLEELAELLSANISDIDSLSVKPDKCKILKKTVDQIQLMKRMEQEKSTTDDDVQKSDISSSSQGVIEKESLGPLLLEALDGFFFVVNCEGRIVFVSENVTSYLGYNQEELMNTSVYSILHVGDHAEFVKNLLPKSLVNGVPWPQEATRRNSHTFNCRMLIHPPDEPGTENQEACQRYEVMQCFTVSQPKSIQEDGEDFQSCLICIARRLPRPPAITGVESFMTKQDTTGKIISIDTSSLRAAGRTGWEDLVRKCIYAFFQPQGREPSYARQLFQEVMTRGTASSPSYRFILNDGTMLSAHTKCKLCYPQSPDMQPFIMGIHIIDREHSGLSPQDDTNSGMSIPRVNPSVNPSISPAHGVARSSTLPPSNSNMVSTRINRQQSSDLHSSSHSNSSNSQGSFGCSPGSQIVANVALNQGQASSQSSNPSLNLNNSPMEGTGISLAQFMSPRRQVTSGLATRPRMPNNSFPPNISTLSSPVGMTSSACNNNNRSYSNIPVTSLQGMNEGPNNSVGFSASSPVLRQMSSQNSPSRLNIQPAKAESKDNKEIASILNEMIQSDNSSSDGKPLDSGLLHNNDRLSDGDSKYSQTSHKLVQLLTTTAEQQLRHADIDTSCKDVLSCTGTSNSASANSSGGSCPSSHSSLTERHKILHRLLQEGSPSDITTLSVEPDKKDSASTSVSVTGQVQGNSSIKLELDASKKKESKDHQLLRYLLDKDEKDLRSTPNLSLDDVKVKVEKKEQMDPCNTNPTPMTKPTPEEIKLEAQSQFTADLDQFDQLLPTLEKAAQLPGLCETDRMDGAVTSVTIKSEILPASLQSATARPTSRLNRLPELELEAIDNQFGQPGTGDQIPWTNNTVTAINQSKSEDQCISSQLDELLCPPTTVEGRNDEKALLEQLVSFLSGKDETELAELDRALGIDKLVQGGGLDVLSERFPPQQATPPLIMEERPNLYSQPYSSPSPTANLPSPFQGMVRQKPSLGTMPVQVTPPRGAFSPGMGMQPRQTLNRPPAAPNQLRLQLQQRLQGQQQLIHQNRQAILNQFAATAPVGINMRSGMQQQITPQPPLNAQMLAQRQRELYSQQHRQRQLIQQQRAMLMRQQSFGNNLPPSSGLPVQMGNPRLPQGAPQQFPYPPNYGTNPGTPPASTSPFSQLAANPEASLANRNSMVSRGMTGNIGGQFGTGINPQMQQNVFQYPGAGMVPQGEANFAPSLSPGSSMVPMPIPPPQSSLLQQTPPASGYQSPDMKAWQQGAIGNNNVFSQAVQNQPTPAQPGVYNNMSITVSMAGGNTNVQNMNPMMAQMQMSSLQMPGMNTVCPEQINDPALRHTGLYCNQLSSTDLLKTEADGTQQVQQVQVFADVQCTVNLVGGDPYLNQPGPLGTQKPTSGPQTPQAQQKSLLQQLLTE
Experiment [4] in a line: VP16 transactivation inhibitors, counter-screen for SRC1 inhibitor project, cell-based, luminescence, high throughput (AID 588824; in the data active = inhibition above about 25%). Particulars: cell-based VP16 transactivation luciferase luminescence; at 3.6 µM; hits give high values.
The test system of experiment [5] is transactivating tegument protein VP16 (Human herpesvirus 1). Description: VP16 transactivation reporter inhibitors, counter-screen for SRC2 inhibitor project, cell-based, luminescence, single concentration (AID 652007; in the data active = inhibition above about 36%). Particulars: cell-based VP16 transactivation luciferase reporter, at 8.9 µM, hits give high values.
The target in experiment [6] is Nuclear receptor coactivator 2 (Homo sapiens) (UniProt Q15596). Kind of experiment: SRC2 coactivator transcriptional activity inhibitors, confirmation, cell-based, luminescence, HEK293, triplicate (AID 652008;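 active = mean inhibition above 46.5%, the solvent-only control mean plus 3 SD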;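 note: 0% = DMSO-treated cells and 100% = Gossypol at 36 µM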). Particulars: HEK293 GAL4-SRC2 luciferase reporter, at 8.9 µM, hits give high values.
Chain of Nuclear receptor coactivator 2 (Homo sapiens) (Q15596 whole entry, looked up, the tested form may be a part): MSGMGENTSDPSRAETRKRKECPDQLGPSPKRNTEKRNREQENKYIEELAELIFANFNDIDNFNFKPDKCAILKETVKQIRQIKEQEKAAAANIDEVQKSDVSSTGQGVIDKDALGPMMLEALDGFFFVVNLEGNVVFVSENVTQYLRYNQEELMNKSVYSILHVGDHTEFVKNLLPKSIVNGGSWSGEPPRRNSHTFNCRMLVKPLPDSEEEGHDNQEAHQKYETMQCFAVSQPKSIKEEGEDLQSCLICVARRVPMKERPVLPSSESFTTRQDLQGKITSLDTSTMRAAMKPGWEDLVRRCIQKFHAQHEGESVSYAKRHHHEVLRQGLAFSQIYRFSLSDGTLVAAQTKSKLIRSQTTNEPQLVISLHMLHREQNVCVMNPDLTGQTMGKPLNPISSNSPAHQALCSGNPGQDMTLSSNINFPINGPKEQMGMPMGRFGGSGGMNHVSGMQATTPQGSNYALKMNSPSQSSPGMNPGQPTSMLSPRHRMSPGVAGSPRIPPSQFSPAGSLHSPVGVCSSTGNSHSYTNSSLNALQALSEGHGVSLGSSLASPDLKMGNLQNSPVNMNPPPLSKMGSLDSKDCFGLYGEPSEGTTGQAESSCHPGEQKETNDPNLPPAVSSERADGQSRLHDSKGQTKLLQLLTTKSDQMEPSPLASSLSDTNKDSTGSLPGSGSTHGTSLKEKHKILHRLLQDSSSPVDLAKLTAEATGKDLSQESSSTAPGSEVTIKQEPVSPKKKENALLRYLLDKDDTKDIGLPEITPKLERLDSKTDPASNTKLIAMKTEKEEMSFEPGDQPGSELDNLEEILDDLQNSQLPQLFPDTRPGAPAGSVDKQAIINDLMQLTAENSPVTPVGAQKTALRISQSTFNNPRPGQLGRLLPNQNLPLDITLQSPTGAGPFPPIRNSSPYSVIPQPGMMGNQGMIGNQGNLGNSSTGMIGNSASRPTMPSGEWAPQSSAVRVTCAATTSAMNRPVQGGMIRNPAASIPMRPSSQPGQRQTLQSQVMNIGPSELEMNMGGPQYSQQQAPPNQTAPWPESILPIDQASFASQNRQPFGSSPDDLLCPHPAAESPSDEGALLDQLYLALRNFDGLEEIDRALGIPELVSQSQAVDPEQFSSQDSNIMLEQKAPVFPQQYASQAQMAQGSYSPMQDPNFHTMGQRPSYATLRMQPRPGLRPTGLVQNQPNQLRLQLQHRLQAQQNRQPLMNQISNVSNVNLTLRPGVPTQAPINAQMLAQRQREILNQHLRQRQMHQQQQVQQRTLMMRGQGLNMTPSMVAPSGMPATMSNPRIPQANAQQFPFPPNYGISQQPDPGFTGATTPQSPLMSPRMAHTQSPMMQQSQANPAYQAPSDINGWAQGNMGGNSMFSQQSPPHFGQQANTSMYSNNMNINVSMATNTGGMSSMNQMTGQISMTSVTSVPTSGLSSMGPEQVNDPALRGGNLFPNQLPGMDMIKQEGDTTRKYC

Values without a mark were called inactive. The source made the active and inactive calls.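 Rule for the calls, unless noted: active = mean inhibition above 46.68%, the untreated control wells mean plus 3 SD; inactive = the rest.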

Chain of Nuclear receptor coactivator 3 (Homo sapiens) (Q9Y6Q9 whole entry, looked up, the tested form may be a part): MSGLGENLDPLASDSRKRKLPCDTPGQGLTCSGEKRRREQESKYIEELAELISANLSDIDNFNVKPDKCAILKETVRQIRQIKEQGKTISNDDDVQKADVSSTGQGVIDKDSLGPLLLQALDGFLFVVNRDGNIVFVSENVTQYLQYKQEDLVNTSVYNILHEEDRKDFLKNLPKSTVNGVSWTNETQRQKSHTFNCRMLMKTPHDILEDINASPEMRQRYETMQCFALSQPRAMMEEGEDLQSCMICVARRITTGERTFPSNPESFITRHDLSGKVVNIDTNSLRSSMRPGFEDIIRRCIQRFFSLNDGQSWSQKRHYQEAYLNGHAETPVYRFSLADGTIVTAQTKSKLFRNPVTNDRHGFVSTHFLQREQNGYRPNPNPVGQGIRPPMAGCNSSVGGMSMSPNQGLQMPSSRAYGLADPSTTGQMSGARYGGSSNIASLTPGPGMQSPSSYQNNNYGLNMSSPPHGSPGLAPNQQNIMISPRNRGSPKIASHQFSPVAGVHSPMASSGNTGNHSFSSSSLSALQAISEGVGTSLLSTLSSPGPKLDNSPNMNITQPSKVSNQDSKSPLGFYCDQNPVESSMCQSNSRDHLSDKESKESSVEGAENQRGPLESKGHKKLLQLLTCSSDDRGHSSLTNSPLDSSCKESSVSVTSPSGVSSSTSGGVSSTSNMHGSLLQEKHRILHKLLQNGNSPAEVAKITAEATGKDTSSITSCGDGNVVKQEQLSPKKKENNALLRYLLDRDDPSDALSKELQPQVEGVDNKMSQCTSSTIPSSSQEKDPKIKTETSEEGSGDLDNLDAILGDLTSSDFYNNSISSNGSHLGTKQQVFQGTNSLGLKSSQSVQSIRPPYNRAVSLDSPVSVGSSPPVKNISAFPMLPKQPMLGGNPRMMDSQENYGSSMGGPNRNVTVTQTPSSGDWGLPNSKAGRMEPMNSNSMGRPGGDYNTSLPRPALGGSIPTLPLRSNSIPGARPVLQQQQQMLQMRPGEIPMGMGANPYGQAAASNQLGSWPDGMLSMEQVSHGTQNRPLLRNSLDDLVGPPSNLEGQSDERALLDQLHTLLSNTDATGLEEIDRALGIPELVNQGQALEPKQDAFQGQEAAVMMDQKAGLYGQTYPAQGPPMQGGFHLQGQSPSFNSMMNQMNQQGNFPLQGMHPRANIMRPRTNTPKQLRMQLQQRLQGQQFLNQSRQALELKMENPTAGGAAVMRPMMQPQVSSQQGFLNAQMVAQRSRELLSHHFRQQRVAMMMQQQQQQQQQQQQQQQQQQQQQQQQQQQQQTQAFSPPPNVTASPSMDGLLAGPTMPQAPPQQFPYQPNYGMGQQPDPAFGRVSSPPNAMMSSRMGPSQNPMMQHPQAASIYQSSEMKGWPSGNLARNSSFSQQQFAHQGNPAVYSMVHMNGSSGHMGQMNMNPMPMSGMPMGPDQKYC

Usually inhibition stands for the drop in the measured response relative to a control, in per cent. Turning to `Cc1cccc(Nc2ncnc3ccc(Br)cc23)c1`, the inhibition in experiment [1] was 38.9%; in experiment [2], 32.6% (active); in experiment [3] it was 32.8%; in experiment [4], 25.8% (active); in experiment [5] it was 0.23%; in experiment [6], 29.7%.
Turning to `CC(C)(C)OC(=O)N1Cc2ccccc2C[C@H]1C(=O)NCC(=O)Nc1ccc2c(c1)OCCO2`, the inhibition in experiment [1] was 28.9%; in experiment [2], 1.92%; in experiment [3], 5.58%; in experiment [4], -7.64%; in experiment [5], -3.02%; in experiment [6], 52% (active).
Consider `O=C(CCl)N(C1CCCC1)C1CCS(=O)(=O)C1` (configuration not stated), for which the inhibition is 71.6% (active) in experiment [1]; 42.4% (active) in experiment [2]; 58.3% (active) in experiment [3]; 38.2% (active) in experiment [4]; 30.6% in experiment [5]; 63.6% (active) in experiment [6].
For the molecule `O=C(O)C1CC=CCC1C(=O)Nc1ccc2c(c1)OCCO2` (configuration not stated), the inhibition in experiment [1] was -15.8%; in experiment [2], -7.19%; in experiment [3], -47.1%; in experiment [4], -8.13%; in experiment [5], -13.1%; in experiment [6], 6.92%.
As to `c1cc2[nH]snc2c2nc(C3CC3)nc12`, the inhibition is 63.9% (active) in experiment [1]; 18.3% in experiment [2]; 53.3% (active) in experiment [3]; 23.3% in experiment [4]; -12.6% in experiment [5]; 19% in experiment [6].
As for `Cc1c(/C(O)=C2/C(=O)C(=O)N(CCN3CCOCC3)C2c2ccco2)cnn1-c1ccccc1` (configuration not stated), the inhibition was 23.3% in experiment [1]; 5.75% in experiment [2]; -20.6% in experiment [3]; -37.5% in experiment [4]; -7.38% in experiment [5]; 39% in experiment [6].
Turning to `O=C(CCCN1C(=O)/C(=C/c2ccccc2Cl)SC1=S)NNC(=O)c1ccc(Cl)cc1Cl`, the inhibition in experiment [1] is 55% (active); in experiment [2], 32.6% (active); in experiment [3] it was 37.1%; in experiment [4], 33% (active); in experiment [5] it was 76.7% (active); in experiment [6], 92.4% (active).
